PINK1 modulator – modulators of PINK1 expression; PINK1 immunofluorescence, high-content cytometry, 24 h; 0.2% of 410,000 active; Potency, µM (doses to about 76.6 µM), for the others: at the highest dose activation (PINK1 increase), hits mostly activators; active = well fitted activation curve with a large enough effect; inconclusive = small, poorly fitted or top-dose-only effect; cell line not stated here; note: potency is the fitted concentration of half-maximal effect; % of control where 0% means no effect; nearly all actives have a fitted effect of over 65% in size
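Cells are seeded, rested 12 hours, then given compound at five concentrations or DMSO for 24 hours. After fixation, blocking and antibody staining, PINK1 amount and mitochondrial localization are scored; CCCP serves as control.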
PTHR1 ag – PTHR1 (human) receptor agonism; HEK293 GP2 PTHR1 cells, GloSensor cAMP luminescence, 1 h; Potency, µM (doses to about 115 µM), for inactives: top-dose activation, hits mostly activators; Q03431; 0.075% of 410,000 active; note: potency is the fitted concentration of half-maximal effect; nearly all actives have a fitted effect of over 55% in size
Target sequence (Q03431 whole entry, looked up): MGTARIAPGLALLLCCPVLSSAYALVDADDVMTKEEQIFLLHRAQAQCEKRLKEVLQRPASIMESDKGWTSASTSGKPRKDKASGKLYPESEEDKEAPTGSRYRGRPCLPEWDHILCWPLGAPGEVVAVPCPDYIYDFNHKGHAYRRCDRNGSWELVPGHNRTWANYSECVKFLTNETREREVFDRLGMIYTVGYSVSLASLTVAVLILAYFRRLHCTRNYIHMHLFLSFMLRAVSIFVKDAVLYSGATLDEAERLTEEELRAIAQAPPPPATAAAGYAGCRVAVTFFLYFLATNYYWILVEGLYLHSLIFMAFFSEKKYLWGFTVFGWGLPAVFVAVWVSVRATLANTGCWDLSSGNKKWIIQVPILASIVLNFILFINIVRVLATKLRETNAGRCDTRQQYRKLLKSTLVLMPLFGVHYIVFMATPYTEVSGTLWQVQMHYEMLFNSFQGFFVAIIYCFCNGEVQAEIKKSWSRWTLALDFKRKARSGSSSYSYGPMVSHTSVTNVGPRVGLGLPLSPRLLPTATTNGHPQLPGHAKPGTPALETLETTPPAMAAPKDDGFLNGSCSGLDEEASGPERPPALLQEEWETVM
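HEK-293-derived GP2 cells expressing PTHR1 and a GloSensor cAMP reporter, 3,000/well, plated overnight, given luciferin plus IBMX (each 0.5 mM as added) for 1 h at 37 °C, then compound for 1 h at 37 °C. Luminescence was read after 15 min at room temperature.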
Vif-A3F inh – blocks the Vif interaction with APOBEC3F; Potency, µM (titrated, usually from 46.1 µM), without a hit: top-dose activity, negative = active; HeLa A3F-eYFP + Vif (tagged APOBEC3F with the HIV-1 protein that degrades it), YFP fluorescence increase; 0.2% of 390,000 active; note: potency is the fitted concentration of half-maximal effect; % of control where 0% means no effect; nearly all actives have a fitted effect of over 65% in size
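HeLa cells stably expressing Vif plus C-terminally eYFP-tagged A3F were seeded, incubated overnight at 37 deg C, dosed with compound, incubated overnight again at 37 deg C. Yellow fluorescence (Ex 488/Em 500-530) reported blocked Vif-mediated A3F-eYFP degradation.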
Vif-APOBEC3G blk – Vif-A3G binding inhibition; Q9HC16; HeLa A3G-eYFP + Vif (tagged APOBEC3G with the HIV-1 protein that degrades it), YFP fluorescence, overnight; Potency, µM (titrated, usually from 46.1 µM), for the others: at the highest dose activity, negative = active, hits mostly inhibitors; 0.076% of 410,000 active; AID 602310; note: potency is the fitted concentration of half-maximal effect; % is set by controls: 0 for no effect and ±100 for the full control effect; nearly all actives have a fitted effect of over 60% in size
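HeLa cells stably expressing Vif and C-terminally eYFP-tagged A3G, seeded overnight at 37 deg C, then exposed to compound by pintool overnight at 37 deg C. Rise in yellow fluorescence (Ex 488/Em 500-530, Acumen) marks blocked Vif-driven A3G degradation.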
LDHA inh – LDHA (human) enzyme inhibition. activity change, % (values are at about 110 or 230 µM). P00338. purified LDHA, NADH/diaphorase-resazurin fluorescence; hits give low values. 0.15% of 480,000 active. AID 1347041; in the data active = activity change below about -30%; inconclusive = mostly about -25% to -30%;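 note: plate controls were DMSO wells for no effect and wells without enzyme for full effect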
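Resorufin fluorescence (ex540/em590), read at 0 and 20 min after diaphorase/resazurin addition, reports the NADH left after a 5 min room-temperature reaction of 2 nM human LDH5 with 0.06 mM NADH and 0.2 mM pyruvate.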
IDH1 R132H inh – blocks human mutant IDH1 R132H enzyme; 0.093% of 390,000 active; Potency, µM (highest dose often 76.6 µM), without a hit: at the highest dose activity change, negative = inhibition, most hits filed as inhibitors; IDH1-R132H enzyme, NADPH consumption, diaphorase/resazurin fluorescence; AID 602179; O75874; note: potency is the fitted concentration of half-maximal effect; % is set by controls: 0 for no effect and ±100 for the full control effect; nearly all actives have a fitted effect of over 65% in size
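IDH1-R132H (0.5 ug/mL dispensed) in pH 7.5 Tris buffer was preincubated 30 min with compound, then given a substrate mix of 0.016 mM NADPH and 2 mM alpha-KG for 80 min at room temperature; remaining NADPH was read by diaphorase/resazurin fluorescence.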
* marks the source's active call; other numbers are inactive results; i = inactive; u = inconclusive; x = no result given; [ ] = remark or other dose. Hits are enriched below; roughly 0.59% of the tested compounds scored in any of these assays. Unless noted, calls come from the whole dose curve; as a rule, active = well fitted curve in the direction sought with a large enough effect; inconclusive = small, poorly fitted or top-dose-only effect, or another doubt; inactive = no such curve, though single readings can be large; an effect the other way counts as inactive or inconclusive.

SMILES | PINK1 modulator | PTHR1 ag | Vif-A3F inh | Vif-APOBEC3G blk | LDHA inh | IDH1 R132H inh
CCCCCn1c(NC(=O)c2ccco2)c(C(=O)OCC)c2nc3ccccc3nc21 | 6% | -43% | u | 11µM* | 39 | 0%
Cc1ccccc1-n1c(/C=C/c2ccc(N(C)C)cc2)nc2ccccc2c1=O | 3% | i | u | 3.2µM* | 2 | -10%
Cn1c(O)c(C2=NNC(c3ccc(Cl)cc3)C2)c(=O)n(C)c1=O (stereo unspecified) | 2% | -23% | 3% | -6% | 1 | 6%
COCCNC(=O)c1c(NC(=O)c2ccc(Br)o2)n(Cc2ccccc2)c2nc3ccccc3nc12 | 16% | i | 11µM* | u | 0 | -11%
CCn1cc(C(=O)Nc2cccc3ncccc23)c2ccccc21 | x | x | x | x | 32 | x
COc1ccc(-c2nc3ccccc3c(=O)n2-c2ccc(OC)cc2)cc1 | 1% | 27% | 5% | 0% | -1 | 4%
COCCCn1c(=O)/c(=C\c2ccccc2OC(F)F)s/c1=C(/C#N)C(=O)NCCOC | u | i | 25µM* | -8% | -4 | 4%
COCCCNC(=O)c1c(NC(=O)c2ccco2)n(Cc2ccccc2)c2nc3ccccc3nc12 | 4% | -31%[57.5 µM] | x | u | 23 | 0%
Cc1ccc(/C=C2/C(=O)NC(=O)N(CCc3ccc(F)cc3)C2=O)s1 | 10% | -19% | 8.9µM* | 2% | -1 | 0%
[Hg+][c]1ccccc1 | -1% | x | x | -14% | -62* | x
CN(C)c1ccc(/C=C/C=C2/C(=O)NC(=O)N(c3ccccc3)C2=O)cc1 | 19% | -41% | 7.9µM* | u | 0 | -4%
COc1ccc(-c2c(C)c3cc(OC(=O)N(C)C)ccc3oc2=O)cc1 | x | x | x | x | -33* | x
CCc1ccc(CN2CCN(Cc3cc(Br)ccc3O)CC2)cc1 | 40µM* | -16% | -1% | 1% | -18 | 2%
CN1C(=O)/C(=C\c2ccc(N3CCCCC3)o2)C(=O)NC1=S | 4% | -80% | u | u | 2 | 5%
Cc1cccc(NC(=O)CCl)c1 | x | x | x | x | 0 | x
CN(C)c1ccc(/C=C2\C(=O)NC(=O)N(Cc3ccc(F)cc3)C2=O)cc1 | 5% | i | -24% | 0% | 0 | -9%
ON1C2CCCCC2N(O)C1c1ccco1 (stereo unspecified) | x | x | x | x | 2 | x
Cc1ccccc1-[n+]1c(-c2ccccc2)cc(-c2ccccc2)cc1-c1ccccc1 | 10µM* | -58% | -2% | -3% | -4 | -5%
CCC(C)N1C(=O)/C(=C\c2cc3c4c(c2)CCCN4CCC3)C(=O)NC1=S (stereo unspecified) | 0% | -16% | -28% | -9% | -2 | 7%
O=C(Nc1cccc2c1CCCC2)N1CCC2(CC1)OCCO2 | x | x | x | x | 18 | x
O=C(CSC1c2ccccc2Oc2ccccc21)Nc1ccc(C(=O)O)cc1 | x | x | x | x | 14 | x
COc1ccc(NC(=O)N(Cc2ccc3c(c2)OCO3)C2CCN(Cc3ccccc3)CC2)cc1 | x | x | x | x | -2 | x
[O-]c1ccccc1-[n+]1c(-c2ccccc2)cc(-c2ccccc2)cc1-c1ccccc1 | 16µM* | -54% | -2% | 4% | -11 | 2%[38.3 µM]
Nc1ccc2c3c(cccc13)-c1ccccc1-2 | 11µM* | i | u | u | 15 | 16%
CC[N+](C)(CC)CCCOC(=O)C(O)(c1ccccc1)C1CCCCC1 (stereo unspecified) | -1% | i | 6% | 0% | -82* | 1%
Cc1ccc(-n2sc3ccccc3c2=O)cc1 | -1% | -29% | 1% | -14% | -35* | 5%
COc1ccc(-c2c(C)oc3cc(OC(=O)N(C)C)ccc3c2=O)cc1 | x | x | x | x | 0 | x
CC(=O)Nc1ccc(S(=O)(=O)N2Cc3ccccc3-n3nncc3C2)cc1 | 1% | -23% | -16% | 0% | -30* | -5%
CC(C)N1C(=O)CC2(CC[N+](C)(CCOC(=O)C(O)(c3ccccc3)c3ccccc3)CC2)C1=O (stereo unspecified) | 2% | u | -7% | -9% | -34* | 5%
O=C1NC(=O)N(Cc2ccc(F)cc2)C(=O)/C1=C\c1ccoc1 | 16% | -10% | 25µM* | 2% | -22 | -4%
